Measurements: the supplement of paper PMC12819154, “High-throughput peptide-centric local stability assay extends protein–ligand identification to membrane proteins, tissues and bacteria” (Nature Structural & Molecular Biology, 2025)

What follows are targets tested with Nc1ncnc2c1ncn2[C@@H]1O[C@H](COP(=O)(O)OP(=O)(O)OP(=O)(O)O)[C@@H](O)[C@H]1O [adenosine 5'-triphosphate] (assay: log2 fold change of tryptic peptide abundance, ligand vs vehicle (limited proteolysis) (log2 ratio); higher = more trypsin-susceptible (destabilized)). Conditions: ligand concentration: 5 mM; sample: E. coli desalted lysate; replicate design: treated before aliquoting.
Method: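 HT-PELSA: desalted E. coli K-12 BW25113 lysate (with 12 mM MgCl2) incubated with 5 mM ATP (pH 7) or water for 30 min at 25 C, then a 4 min trypsin pulse at 22 C. Peptides were quantified by DIA-MS (4 replicates). Value is the peptide log2 fold change (treated/control); negative = stabilized. Scale: negative = ligand-stabilized region.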
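Further: lysate desalted by size exclusion to strip endogenous ATP, peptide intensities built from DIA-NN precursor signals, and peptides missing any value discarded before comparison.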

Row | Target | log2 fold change
1 | UniProt P25888 (peptide sequence: DLMASAQTGTGK, peptide start residue: 40) | -1.66
2 | UniProt P75745 (peptide sequence: QLLWGNR, peptide start residue: 167) | -0.312
3 | UniProt P75824 (peptide sequence: AGVCGCCK, peptide start residue: 275) | 0.616
4 | UniProt P37339 (peptide sequence: AFCDQNGIR, peptide start residue: 75) | 0.681
5 | UniProt P17117 (peptide sequence: ESRPFILDYLHK, peptide start residue: 223) | 1.13
6 | UniProt P75968 (peptide sequence: HLIIKPLSR, peptide start residue: 102) | -1.04
7 | UniProt Q46927 (peptide sequence: QINPECR, peptide start residue: 95) | -2.51
8 | UniProt P76222 (peptide sequence: LLAVADWR, peptide start residue: 97) | -0.698
9 | UniProt P30011 (peptide sequence: VRHYVELLEGTNTQLLDTR, peptide start residue: 135) | 0.868
10 | UniProt P37675 (peptide sequence: IVDLPMKLVGHK, peptide start residue: 78) | 0.735
11 | UniProt P21513 (peptide sequence: DNESLSLSILR, peptide start residue: 415) | 0.633
12 | UniProt P32053 (peptide sequence: AFEKPQKK, peptide start residue: 202) | -0.721
13 | UniProt P25536 (peptide sequence: IVTGIEEQR, peptide start residue: 27) | -1.03
14 | UniProt P77766 (peptide sequence: LAQGGAVTR, peptide start residue: 133) | -0.418
15 | UniProt P04949 (peptide sequence: NQSALSSSIER, peptide start residue: 21) | 0.651
16 | UniProt P56258 (peptide sequence: VGCVFATR, peptide start residue: 136) | -0.934
17 | UniProt P77735 (peptide sequence: LGMDYVDILQIHR, peptide start residue: 116) | -0.843
18 | UniProt P39399 (peptide sequence: AAGVSPVVVR, peptide start residue: 118) | 0.3
19 | UniProt P77608 (peptide sequence: AAEQGEAIAPLR, peptide start residue: 16) | 0.736
20 | UniProt P75821 (peptide sequence: DIKEDFRPHR, peptide start residue: 126) | -1.6

Row | Target | log2 fold change
21 | UniProt P00887 (peptide sequence: YPVTPGVATHVTDSRR, peptide start residue: 25) | -0.488
22 | UniProt P24255 (peptide sequence: KHNGHWTVELNSDSIPR, peptide start residue: 280) | 0.899
23 | UniProt P32141 (peptide sequence: ASGGFAMLAVDQR, peptide start residue: 12) | -0.432
24 | UniProt P45527 (peptide sequence: KLQEAVSFVHQHRR, peptide start residue: 46) | 0.779
25 | UniProt P00393 (peptide sequence: ISAAAHNELTK, peptide start residue: 228) | -0.559
26 | UniProt P0AC00 (peptide sequence: RYYGGLVEY, peptide start residue: 332) | -0.478
27 | UniProt P39400 (peptide sequence: VLGHEICGEIVGLGK, peptide start residue: 59) | -1.26
28 | UniProt P39280 (peptide sequence: IHSRLPIVIPAR, peptide start residue: 193) | 1.51
29 | UniProt P09323 (peptide sequence: AIDACITR, peptide start residue: 408) | 0.593
30 | UniProt P46144 (peptide sequence: RVWATAQK, peptide start residue: 32) | -1.44
31 | UniProt P12282 (peptide sequence: QTLHSDATVGQPK, peptide start residue: 74) | -1.54
32 | UniProt P00363 (peptide sequence: VSQAFWHEWR, peptide start residue: 291) | -0.722
33 | UniProt P07109 (peptide sequence: YGEHEVLK, peptide start residue: 15) | -1.13
34 | UniProt P08957 (peptide sequence: SRIGQEQLQFYR, peptide start residue: 61) | 1.09
35 | UniProt P0A698 (peptide sequence: SSLAFDTLYAEGQRR, peptide start residue: 38) | 2.9
36 | UniProt P0AFU8 (peptide sequence: FSDEIGGHLMSGHIMTTAEVAK, peptide start residue: 90) | 0.559
37 | UniProt P31470 (peptide sequence: EGEGVTITNLR, peptide start residue: 74) | -0.324
38 | UniProt P33599 (peptide sequence: QDLEMEALTFKPEEWGMKR, peptide start residue: 186) | -1.6
39 | UniProt P0C0T5 (peptide sequence: WTSAQLLRPQALDLVSR, peptide start residue: 130) | 0.388
40 | UniProt P18776 (peptide sequence: PICVESCPLR, peptide start residue: 139) | -1.14
